Test results taken from PubChem BioAssay (EPA / NIEHS).
“And” between values parts separate entries of the source, which are not always exact repeats. Identical values can stand only once. Some structures have more than one record in an assay (separate samples or runs), and their calls can disagree. The source made the active and inactive calls. Rule for the calls: active = hit-call score of the fitted dose curve at least 0.9, where 1 is the maximum; inactive = score below 0.9.

Read-out: Matrix Metallopeptidase 1 (MMP1), MMP1 (gene 4312)
Test: BSK_BE3C_MMP1: BioMAP Diversity Plus: BE3C Assay for Matrix Metallopeptidase 1 (MMP1) Biomarker Activity (AID 2283024)
Details: primary human bronchial epithelial cells; actives raise or lower the signal
In short: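 Human bronchial epithelial cells (BE3C system) exposed to compound for 24 h; MMP1 then quantified by ELISA. Activity was fitted in both directions relative to DMSO.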

Structure (SMILES) | outcome | AC50
O=C(O)C(F)(F)C(F)(F)C(F)(F)C(F)(F)C(F)(F)C(F)(F)C(F)(F)C(F)(F)C(F)(F)C(F)(F)C(F)(F)C(F)(F)F | inactive | 
O=S(=O)(O)C(F)(F)C(F)(F)C(F)(F)C(F)(F)C(F)(F)C(F)(F)C(F)(F)F |  | 8.64 µM (active) and 15.6 µM (active)
FC(F)(F)C(F)(F)C(F)(F)C(F)(F)CCI | inactive | 30 µM (active)
O=C(O)C(F)(F)C(F)(F)C(F)(F)C(F)(F)C(F)(F)C(F)(F)C(F)(F)C(F)(F)Cl |  | 7.12 µM (active) and 55.3 µM (active)
Cc1ccc(S(=O)(=O)OCC(F)(F)C(F)(F)C(F)(F)C(F)(F)C(F)(F)C(F)F)cc1 | inactive | 18.2 µM (active)
FC(F)(F)C(F)(F)C(F)(F)CI | inactive | 
O=C(O)C(F)(F)C(F)(F)C(F)(F)C(F)(F)F | inactive | 
Nc1ccc([N+](=O)[O-])cc1O | inactive | 
FC(F)(F)C(F)(F)C(F)(F)C(F)(F)C(F)(F)CCI |  | 30 µM (active) and 19.5 µM (active)
O=C(O)C(F)(F)C(F)(F)C(F)(F)C(F)(F)C(F)(F)C(F)(F)C(F)(F)C(F)(F)C(F)(F)C(F)(F)C(F)(F)C(F)(F)C(F)(F)F | inactive | 
CCCCCCCCCCCCCCCC[N+](C)(C)Cc1ccccc1 |  | 9.34 µM (active)
OCC(F)(F)C(F)(F)C(F)(F)F | inactive | 
O=C(O)C(F)(F)C(F)(F)F | inactive | 
CCc1c(Br)c(Br)c(Br)c(Br)c1Br | inactive | 
O=C(O)C(F)(OC(F)(F)C(F)(OC(F)(F)C(F)(F)C(F)(F)F)C(F)(F)F)C(F)(F)F (configuration not stated) | inactive | 
Oc1ccc(Nc2ccccc2)cc1 | inactive | 
C=CC(F)(F)C(F)(F)C(F)(F)C(F)(F)C(F)(F)C(F)(F)C(F)(F)C(F)(F)C=C | inactive | 
FC(F)(F)C(F)(F)C(F)(F)C(F)(F)C(F)(F)C(F)(F)C(F)(F)C(F)(F)F | inactive | 
N=C(N)C(F)(F)C(F)(F)C(F)(F)C(F)(F)C(F)(F)C(F)(F)C(F)(F)F | inactive | 19.4 µM (active)
FC(F)(F)C(F)(F)C(F)(F)C(F)(F)C(F)(F)C(F)(F)CC1CO1 (configuration not stated) | inactive | 

Read-out: not listed separately
Test: BSK_3C_Vis: BioMAP Diversity Plus: 3C Assay for Morphology Visualization (AID 2283025);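 note: fitted both ways so gain or loss versus DMSO counts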;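 for AC50: light microscopy image of cell morphology used as background control; cells imaged 24 h after dosing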
Details: primary human endothelial cells (HUVEC)
In short: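 Chemicals were added to primary human umbilical vein endothelium, cells were incubated 24 h, and morphology was then visualized by light microscopy. Gain or loss of signal was fitted bidirectionally relative to DMSO.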

Structure (SMILES) | outcome | AC50
Nc1ccc([N+](=O)[O-])cc1O | inactive | 
CCCCCCCCCCCCCCCC[N+](C)(C)Cc1ccccc1 |  | 2.96 µM (active)
CCc1c(Br)c(Br)c(Br)c(Br)c1Br | inactive | 
Oc1ccc(Nc2ccccc2)cc1 | inactive | 
